Laboratory results from PubChem BioAssay AID642 (Vanderbilt High Throughput Screening Facility, 2007).
Hit rate of the full screen: of about 2,200 compounds, about 2,000 (91%) were called active. So high a share suggests a set chosen from earlier hits. Only a sample is shown. A number with no mark means an inactive call.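 How the source made its calls: active means luminescence in either of two replicates above the same-plate mean plus 3 SD of the low-dose dopamine control; inactive means the rest.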

biological target: D(1A) dopamine receptor (Homo sapiens) (UniProt P21728); assay: potentiation of dopamine EC30 D1 response – cell-based, HEK293 D1, CRE-luciferase, duplicate, confirmation (AID 642); conditions: at 10 µM, stronger effect = higher value
Sequence (P21728 whole entry, looked up): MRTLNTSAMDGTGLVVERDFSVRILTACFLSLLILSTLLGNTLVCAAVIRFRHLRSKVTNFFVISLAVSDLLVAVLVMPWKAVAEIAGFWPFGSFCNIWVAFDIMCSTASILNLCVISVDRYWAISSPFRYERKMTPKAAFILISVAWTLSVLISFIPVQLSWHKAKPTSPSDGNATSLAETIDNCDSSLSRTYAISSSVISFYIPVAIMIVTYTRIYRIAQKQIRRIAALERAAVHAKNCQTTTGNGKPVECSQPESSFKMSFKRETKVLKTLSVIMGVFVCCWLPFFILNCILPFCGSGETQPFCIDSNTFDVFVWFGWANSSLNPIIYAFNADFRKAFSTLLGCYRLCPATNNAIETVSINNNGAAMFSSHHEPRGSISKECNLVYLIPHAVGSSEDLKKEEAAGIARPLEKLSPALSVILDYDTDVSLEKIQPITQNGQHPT

| Compound | luminescence |
| --- | --- |
| COc1ccc(NC(=O)C2CCCN(S(=O)(=O)c3cccc4cccnc34)C2)cc1OC (configuration not stated) | 13800 (active) |
| CCCCNc1nc2ccccc2nc1NS(=O)(=O)c1cccs1 | 15900 (active) |
| COc1cc(NC(=O)N2CCOCC2)cc(OC)c1 | 7060 |
| CCOc1ccc2[nH]c(=O)c(C(c3nnnn3CCOC)N3CCOCC3)cc2c1 (configuration not stated) | 5420 |
| Cc1nn(-c2ccccc2)c2c1C(=O)NC(=O)C(C)(C)C2 | 17700 (active) |
| COc1ccc(-c2nnc(SCC(=O)NC3CCCCC3)o2)cc1OC | 12200 (active) |
| CCc1cc(=O)oc2cc(OCC(=O)N3CCCc4ccccc43)ccc12 | 14000 (active) |
| N#CCCN1CCN(S(=O)(=O)c2ccc(S(=O)(=O)NC3CCCCC3)cc2)CC1 | 5770 (active) |
| COc1ccc(CCNC(=O)CCn2c(=O)oc3ccccc32)cc1OC | 12500 (active) |
| O=C(CSc1nnc2scc(-c3ccc(F)cc3)n12)NCc1ccco1 | 11300 (active) |
| COc1ncnc2sc3c(c12)CCCC3 | 9980 (active) |
| COc1cc(-c2nn3c(-c4cccc(C)c4)nnc3s2)cc(OC)c1OC | 12800 (active) |
| COc1ccc(S(=O)(=O)Nc2ccc(S(=O)(=O)N3CCCCC3)cc2)cc1OC | 13000 (active) |
| O=C(C1CCC1)N1CCc2cc(S(=O)(=O)NCc3cccnc3)ccc21 | 13000 (active) |
| Cc1ccc(C2CC(c3cccc(C)c3)n3nc(N)nc3N2)cc1 (configuration not stated) | 8720 (active) |
| CCOc1cc(-c2noc(CCC(=O)N3CCOCC3)n2)ccc1OC | 10500 (active) |
| Cc1cc(C(F)(F)F)nn1-c1nc(-c2ccco2)cc(C(F)(F)F)n1 | 8160 (active) |
| CCCSc1nc2c(c(=O)[nH]c(=O)n2C)n1CCc1ccccc1 | 24800 (active) |
| N#Cc1nc(N)nc(N(c2ccccc2)c2ccccc2)n1 | 13100 (active) |
| C=CCn1cnc2scc(-c3ccccc3)c2c1=O | 16400 (active) |
| CCCN1Cc2cccc(C(=O)NCc3ccccc3)c2C1=O | 12000 (active) |
| O=S(=O)(c1cccs1)N1CCc2ccccc2C1 | 12600 (active) |

| Compound | luminescence |
| --- | --- |
| CCC(=O)NC(=Nc1nc2ccccc2s1)NC(=O)CC | 18700 (active) |
| COc1ccc(-n2c(Cc3cccn3C)nnc2SCC(=O)Nc2cc(C)cc(C)c2)cc1 | 4890 |
| CC1CCN(c2nc3c(c(=O)[nH]c(=O)n3C)n2CCCc2ccccc2)CC1 | 14000 (active) |
| Cn1c(=O)c2cn(-c3cccc4ccccc34)cc2n(C)c1=O | 8890 (active) |
| Cc1ccc(S(=O)(=O)c2c(N)n(C)c3nc4ccccc4nc23)cc1 | 11800 (active) |
| c1coc(-c2nc3nc4ccccc4n3nc2-c2ccco2)c1 | 14000 (active) |
| Cn1c(=O)c2[nH]c(NCC3CCCO3)nc2n(-c2ccccc2)c1=O (configuration not stated) | 8480 (active) |
| COc1ccc(Nc2oc(-c3ccccc3Cl)nc2C#N)cc1 | 15100 (active) |
| O/N=C(\c1ccc2c(c1)OCCO2)C1CCCCC1 | 10600 (active) |
| CCNc1nc(NCC)nc(N(C)n2cnnc2)n1 | 15800 (active) |
| CCCCSc1nc2c(c(=O)n1CC)SC(C)C2 (configuration not stated) | 8100 (active) |
| C/C(=C\C(=O)c1ccccc1)Nc1cccc(O)c1 | 3550 (active) |
| CCOc1cccc(-n2nnnc2-c2ccc(OC)cc2)c1 | 10400 (active) |
| CCOc1ccccc1C1CC(c2ccccc2)Nc2nc(N)nn21 (configuration not stated) | 10100 (active) |
| COC(=O)C(C)C1Sc2ccccc2NC1=O (configuration not stated) | 11200 (active) |
| COc1ccc(CCNc2ncnc3nc[nH]c23)cc1OC | 14700 (active) |
| CCOC(=O)c1cc(C)sc1NC(=O)C1CCC1 | 19700 (active) |
| N#Cc1c(N)sc2c1CCN(C(=O)OCc1ccccc1)C2 | 11700 (active) |
| COc1ccc(-c2n[nH]c(C)c2-c2ccc(OC)c(OC)c2)c(O)c1 | 7480 (active) |
| COc1ccc(-c2cc(C(F)(F)F)nc(S(C)(=O)=O)n2)cc1OC | 10100 (active) |
| C#CCNc1nc(C(C)C)nc2c1nnn2Cc1ccccc1F | 11700 (active) |
| COc1ccc(CCN(C)C(=O)C2CCCN(Cc3ccc(OC)c(OC)c3)C2)cc1OC (configuration not stated) | 7890 (active) |

| Compound | luminescence |
| --- | --- |
| c1ccc2c(NCC3CCCO3)nc(-c3ccncc3)nc2c1 (configuration not stated) | 9880 (active) |
| CN1CCN(CC(O)COCc2ccc3c(c2)OCO3)CC1 (configuration not stated) | 6270 (active) |
| Cn1c(/C(C#N)=C2/CCCCCN2)nc2ccccc21 | 15000 (active) |
| CC(C)C1C2=C(CC(C)(C)CC2=O)ON1c1ccccc1 (configuration not stated) | 12900 (active) |
| O=C(c1ccco1)N1CCN=C1SCc1cccc(Cl)c1 | 9520 (active) |
| Cc1ccc(C2CC(c3cccc(Br)c3)n3nc(N)nc3N2)cc1 (configuration not stated) | 10800 (active) |
| CCCn1c(=NC(C)=O)c(C(=O)OCC)cc2c(=O)n3ccccc3nc21 | 9880 (active) |
| CC1(C)Cc2ccccc2-c2nc(CN3CCOCC3)[nH]c(=O)c21 | 19300 (active) |
| CCOC(=O)c1c(NC(=O)CSc2nnc(CN3CCOCC3)n2C)sc2c1CCCC2 | 11600 (active) |
| COC(=O)Nc1ncc(CN2C(=O)c3ccccc3C2=O)s1 | 9780 (active) |
| CCCn1c(=O)c2[nH]c(C3CCCC3)nc2n(CCC)c1=O | 22800 (active) |
| CCOC(=O)c1c(NC(=O)CSc2nnc(Cc3csc(N)n3)n2C)sc(C)c1C | 9070 (active) |
| CCn1cc(C(=O)NCC2COc3ccccc3O2)c2cc(OC)c(OC)cc2c1=O (configuration not stated) | 9310 (active) |
| CN(C)c1nc(N)nc(CSc2nnnn2-c2cccc3ccccc23)n1 | 7470 (active) |
| C/C(Cl)=C\Cn1c(Nc2cccc(C)c2)nc2c1c(=O)n(C)c(=O)n2C | 12000 (active) |
| O=c1cc(-c2ccccc2)nc(N2CCCCC2)[nH]1 | 12700 (active) |
| CCn1nc(C(=O)OCC(=O)N2c3ccccc3CC2C)c2ccccc2c1=O (configuration not stated) | 13900 (active) |
| CCCc1nc(-c2ccccc2O)n(-c2ccccc2)n1 | 14800 (active) |
| COc1ccc(S(=O)(=O)N(C)CC(=O)Nc2ccc3c(c2)OCCO3)cc1OC | 7550 (active) |
| COC(=O)[C@H](C(C)C)n1c(C)c(C(C)=O)c(C(C)=O)c1C | 7760 |
| Nc1ccc(S(=O)(=O)NC(=O)c2ccccc2)cc1 | 5620 |
| CCSc1ncnc2c(C#N)c3n(c12)CCCCC3 | 18600 (active) |

| Compound | luminescence |
| --- | --- |
| C=CCSc1nc2c(c(=O)[nH]1)C(C(C)C)C(C#N)=C(N)O2 (configuration not stated) | 18500 (active) |
| CCn1c(=N)c(S(=O)(=O)c2ccc(F)cc2)cc2c(=O)n3ccccc3nc21 | 18300 (active) |
| CCOc1cc(C(=O)N2CCc3cc(OC)c(OC)cc3C2)ccc1OC(F)F | 24600 (active) |
| CCOc1ccc(-c2nnn(CC(=O)N3CCN(c4ccc(OC)cc4)CC3)n2)cc1OCC | 9620 (active) |
| O=C(NCc1ccccn1)c1ccc2nc(-c3ccco3)c(-c3ccco3)nc2c1 | 10400 (active) |
| CCOC(=O)/C=c1\s/c(=C\c2ccccc2OC)c(=O)n1CC(=O)N1CCOCC1 | 15600 (active) |
| CC(=O)Nc1cccc(Oc2cc(C#N)c(C#N)cc2N2CCOCC2)c1 | 18800 (active) |
| COc1ccc(-c2nn3c(-c4ccccc4)nnc3s2)cc1OC | 22300 (active) |
| COc1nc(NCc2ccc(Cl)cc2)nc(OC)n1 | 13700 (active) |
| COC(=O)c1ccccc1NC(=O)C1CCN(S(=O)(=O)c2cc(OC)ccc2OC)CC1 | 13600 (active) |
| N#Cc1nc(Cc2ccccc2)oc1NCCc1ccccc1 | 8810 (active) |
| Oc1ccc(-c2csc(Nc3cccnc3)n2)cc1 | 10600 (active) |
| COc1ncnc2c1N=C1CC(C)(C)CC(N)=C1S2 | 8600 (active) |
| CCc1ccc2oc(=O)cc(CN3CCCCC3C)c2c1 (configuration not stated) | 10700 (active) |
| CCOc1ccc(Nc2oc(Cc3ccccc3)nc2C#N)cc1 | 10900 (active) |
| CCn1ncc(C2=NOC(C(=O)Nc3ccccc3C(=O)OC)C2)c1C (configuration not stated) | 14000 (active) |
| CC(=O)c1ccc(Oc2cc(C)nc(-n3nc(C)cc3C)n2)cc1 | 17900 (active) |
| COc1ccc(Nc2cc(C)nc(-n3nc(C)cc3C)n2)cc1 | 13700 (active) |
| CCSc1nc(C)nc2c1oc1ccccc12 | 15900 (active) |
| CCCS(=O)(=O)N1CCC(C(=O)NCCc2ccc(OC)c(OC)c2)CC1 | 7140 |
| COc1ccc(CCNC(=O)c2cc3sccc3n2C)cc1OC | 7950 |
| CC(C)n1c(C(O)c2ccccc2)nc2ccccc21 (configuration not stated) | 6650 (active) |

| Compound | luminescence |
| --- | --- |
| COc1ccc(-c2nnn(Cc3nc(N)nc(N4CCCCC4)n3)n2)cc1 | 12600 (active) |
| CC(C)c1cc(C(=O)O)on1 | 5510 |
| CCCCc1c(O)nc2n(c1=O)CCS2 | 4500 |
| c1ccc(COc2nsnc2N2CCOCC2)cc1 | 9440 (active) |
| c1ccc(-c2nnc3n2NC(c2ccc4c(c2)OCO4)S3)cc1 (configuration not stated) | 13600 (active) |
| CC1Oc2ccccc2N(Cc2cccnc2)C1=O (configuration not stated) | 10900 (active) |
| CCOC(=O)c1cc2n(c1C)-c1ccccc1C2=O | 9350 (active) |
| COc1ccc(-c2nnco2)cc1OC | 10800 (active) |
| CC1CCN(c2oc(-c3ccccc3F)nc2C#N)CC1 | 8980 (active) |
| CCOc1ccc2c(c1)cc(CN(C(=O)CC)C1CCCCC1)c1nnnn12 | 16400 (active) |
| N#CCSc1nc2ccccc2c(=O)n1-c1ccccc1 | 19300 (active) |
| CC(=O)OC(C)C[N+](C)(C)C (configuration not stated) | 6620 (active) |
| FC(F)(F)c1cc(-c2ccco2)nc(N2CCOCC2)n1 | 24200 (active) |
| O=C(NCc1ccco1)c1cnn2c(C(F)(F)F)cc(-c3ccco3)nc12 | 8660 (active) |
| CCCc1nc(N)nc2c1C(=O)CC(C)(C)C2 | 24100 (active) |
| CCOc1ccc(Cn2c(SCCCCC#N)nc3c2c(=O)n(C)c(=O)n3C)cc1OCC | 14200 (active) |
| Cc1ccc(-c2nn(-c3ccccc3)cc2CN(Cc2ccccc2)C(=O)CCC(=O)O)o1 | 9380 (active) |
| Cc1cc(C)c2c(n1)nn1c(-n3ccnc3)cc(C)nc21 | 11600 (active) |
| COC(=O)C1=C(C)NC2=C(C(=O)c3ccccc32)C1c1ccc(-c2ccc(C(=O)O)cc2)o1 (configuration not stated) | 12100 (active) |
